Assay outcomes: PubChem BioAssay, National Center for Advancing Translational Sciences (NCATS)
VP16 counter: inhibits Gal4-VP16 luciferase reporter, ROR gamma counter-screen; Potency, µM (titrated, usually from 53.6 µM), without a hit: top-dose activity, negative = inhibition, hits mostly inhibitors; AID 2546; Drosophila S2 Gal4-VP16 UAS-luciferase, luminescence, 20 h; 310,000 tested, 3.5% active;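 also: Gal4-VP16 expression switched on by copper sulfate through the metallothionein promoter; % is scaled to controls: 0 for no effect and ±100 for the full control effect; nearly all actives have a fitted effect of over 50% in size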
RORg inh: inhibitors of mouse ROR gamma transcriptional activity. P51450. Drosophila S2 Gal4-RORgamma UAS-luciferase reporter, 20 h. Potency, µM (series often up to 53.6 µM), for the others: at the top dose activity change, negative = inhibition, most hits filed as inhibitors. 310,000 tested, 5.4% active. AID 2551; also: % is scaled to controls: 0 for no effect and ±100 for the full control effect; nearly all actives have a fitted effect of over 60% in size
Target sequence (P51450 whole entry, looked up, the tested form may be a part): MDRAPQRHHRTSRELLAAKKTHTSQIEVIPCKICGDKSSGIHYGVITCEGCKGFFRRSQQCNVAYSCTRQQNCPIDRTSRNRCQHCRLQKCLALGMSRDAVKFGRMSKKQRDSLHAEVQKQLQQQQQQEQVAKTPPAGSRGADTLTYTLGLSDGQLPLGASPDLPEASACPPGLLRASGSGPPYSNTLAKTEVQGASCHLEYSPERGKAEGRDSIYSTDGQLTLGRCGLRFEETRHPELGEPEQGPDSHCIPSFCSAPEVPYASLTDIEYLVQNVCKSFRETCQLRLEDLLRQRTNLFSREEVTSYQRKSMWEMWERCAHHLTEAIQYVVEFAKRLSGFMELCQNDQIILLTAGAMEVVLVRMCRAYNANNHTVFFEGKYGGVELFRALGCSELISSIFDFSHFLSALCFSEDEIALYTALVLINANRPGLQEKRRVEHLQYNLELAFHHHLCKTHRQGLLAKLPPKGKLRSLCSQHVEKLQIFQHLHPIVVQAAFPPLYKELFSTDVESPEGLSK
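A Gal4/UAS one-hybrid system in insect cells: metallothionein-promoter Gal4–ROR gamma fusion plus Photinus luciferase reporter. Copper sulfate 700 uM final, 20 hr ambient incubation, luminescent detection after 10 min with reagent.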
SW480 rereplic: inducers of DNA re-replication in SW480 colon cancer cells. SW480 DNA re-replication, Hoechst DNA content imaging, 48 h. Potency, µM (series often up to 46.1 µM), for the others: at the top dose re-replication activation, most hits filed as activators. 340,000 tested, 1.8% active. AID 624297; also: % of control where 0% means no effect; nearly all actives have a fitted effect of over 55% in size
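Image-based read-out: total Hoechst fluorescence of nuclei (405 nm excitation, 500-530 nm emission), with hits raising the fraction of high-intensity nuclei. SW480 colon cells incubated 48 hr with compounds at 37 C.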
ELG1 DNA repair: inhibitors of ELG1-dependent DNA repair in HEK293T cells | HEK293T ELG1-luciferase reporter, luminescence, 16 h; DNA damage induced by 5-fluorouridine | Potency, µM (series often up to 46.1 µM), for the others: at the top dose activity change, negative = inhibition, usual class: inhibitors | 330,000 tested, 2.3% active | AID 504467; also: % is scaled to controls: 0 for no effect and ±100 for the full control effect; nearly all actives have a fitted effect of over 55% in size
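Step one: seed 2,000 cells per well. Step two: pin-transfer compound or DMSO alongside 5-fluorouridine. Step three: incubate 16 hr, 37 °C, 5% CO2. Step four: add ONE-Glo, wait 30 min, read luminescence.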
MCF10A rereplic: inducers of DNA re-replication in MCF 10A breast cells. MCF 10A DNA re-replication, Hoechst nuclear intensity, 48 h. Potency, µM (top dose mostly 46.1 µM), for the others: top-dose activity, positive = re-replication, actives largely listed as activators. 350,000 tested, 2.9% active. AID 624296; also: % of control where 0% means no effect; nearly all actives have a fitted effect of over 50% in size
* marks the source's active call; other numbers are inactive results; ? = inconclusive; nt = not tested or not shown; [ ] = remark or other dose. Hits are enriched below; roughly 10% of the tested compounds scored in any of these assays. Calls follow the shape of the dose curve; as a rule, active = well fitted curve in the direction sought with a large enough effect; inconclusive = small, poorly fitted or top-dose-only effect, or another doubt; inactive = no such curve, though single readings can be large; an effect the other way counts as inactive or inconclusive. Potency is read from the fitted curve at half-maximal effect.

SMILES	VP16 counter	RORg inh	SW480 rereplic	ELG1 DNA repair	MCF10A rereplic
CC(C)Cc1nnc(NC(=O)c2cc3c(s2)CCC3)s1	23.0%	-4.5%	23.1µM*	?	23.1µM*
COc1ccc(C(=O)CSc2nnc(CC(=O)Nc3ccccc3OC)n2C)cc1	2.8%[10 µM]	-19.9%	-7.7%	-3.5%	-3.1%
O=C(O)CCc1nc2ccccc2c(=O)[nH]1	-1.8%	-8.9%	-8.6%	1.3%	0.3%
COc1ccc([C@H]2CC(=O)C=C(c3ccc(OC)c(OC)c3)C2)cc1	nt	nt	-6.5%	?	9.2µM*
Nc1nonc1-n1nnc(C(=O)N/N=C/c2cccc(Cl)c2)c1-c1cccs1	-10.1%	-12.9%	-2.1%	?	6.3%
CC[C@H](C)[C@H](NC(=O)CNC(=O)[C@H](CCCNC(=N)N)NC(=O)[C@H](CO)NC(=O)[C@H](C)NC(=O)[C@H](Cc1ccc(O)cc1)NC(=O)[C@H](Cc1c[nH]c2ccccc12)NC(=O)[C@H](C)NC(=O)[C@@H]1CCCN1C(=O)[C@H](CC(N)=O)NC(=O)[C@@H](NC(=O)[C@H](CC(=O)O)NC(=O)[C@@H]1CCCN1C(=O)[C@@H](NC(=O)[C@H](CCCNC(=N)N)NC(=O)[C@@H](NC(=O)[C@H](CCC(=O)O)NC(=O)[C@H](CCSC)NC(=O)[C@H](CO)NC(=O)[C@H](Cc1cnc[nH]1)NC(=O)[C@H](CCCNC(=N)N)NC(=O)[C@H](Cc1cnc[nH]1)NC(=O)[C@@H](NC(=O)[C@H](CCCNC(=N)N)NC(=O)[C@@H](N)CO)[C@@H](C)O)[C@@H](C)CC)[C@@H](C)O)[C@@H](C)CC)C(=O)N[C@@H](CCCNC(=N)N)C(=O)N1CCC[C@H]1C(=O)N[C@H](C(=O)NCC(=O)N[C@@H](CCCNC(=N)N)C(=O)N[C@@H](Cc1ccccc1)C(N)=O)C(C)C	4.7%	4.5%	nt	nt	nt
Cc1cccc2nc(-c3cccnc3)c(NCCC(C)C)n12	?	8.91µM*	-2.1%	4.9%	20.6µM*
Cc1ccc(NC(=O)c2ccc3c(c2)OCCO3)cc1	?	?	2.5%	?	-5.8%
COCc1cc(S(=O)c2ccc(Cl)cc2)nc(C)n1 (centres undefined)	?	4.47µM*	?	-17.1%	14.6µM*
Cc1cccc(C)c1NC1=NC(=S)N(c2ccccc2)C12CCOC(C)(C)C2 (centres undefined)	?	3.98µM*	4.3%	-11.3%	22.8%
S=c1[nH]nc(C2CCCCC2)n1/N=C/C=C/c1ccccc1	6.31µM*	0.891µM*	-0.8%	-0.7%	?
COc1ccc(CCC(=O)N2CCN(c3ccccc3)CC2)cc1OC	-7.7%	5.5%	-2.4%	-6.9%	-0.2%
CCCCn1ccnc1C(=O)c1cc(S(=O)(=O)N2CCOCC2)ccc1C	-29.7%	33.9%	-2.1%	6.51µM*	1.7%
O=C(CN1CCN(Cc2ccccc2)CC1)N/N=C/c1ccc(Br)s1	10µM*	5.62µM*	-15.0%	9.2µM*	6.7%
COC(=O)[C@@]1(Cc2ccc(OC)cc2)[C@H]2c3cc(C(=O)N4CCCC4)n(Cc4ccc(O)c(OC)c4)c3C[C@H]2CN1C(=O)c1ccccc1	1.1%	37.4%	nt	nt	nt
O=[N+]([O-])c1ccc(N2CCN(c3ccccn3)CC2)c(Cl)c1	4.9%	58.3%	0.4%	?	16.6%
O=C(NC(=S)Nc1cccc(Cl)c1N1CCCCC1)c1ccc2c(c1)OCCO2	4.47µM*	2.51µM*	?	3.0%	4.61µM*
Cc1ccc2c(c1)CCCN2CC(=O)N(C)c1c(N)n(Cc2ccccc2)c(=O)[nH]c1=O	nt	nt	-4.4%	28.5%	0.0%
Cc1ccc(-c2cnc(-c3ccccc3C(=O)O)o2)cc1	0.4%	-25.0%	-0.1%	?	0.3%
CCCOP(=O)(OCCC)c1c([N+](=O)[O-])cc(C(F)(F)F)cc1[N+](=O)[O-]	26.7%	-30.8%	18.4µM*	-0.3%	?
Cc1nnc(N/N=C/c2ccc([N+](=O)[O-])cc2)n1N	-14.3%	?	-1.9%	-12.1%	-3.6%
O=C(Nc1nccs1)c1ccc(COc2ccc(Cl)cc2)o1	-28.8%	12.6µM*	-3.5%	nt	18.3%
Cc1cc(NC(=O)c2cc(C(C)(C)C)oc2C)no1	-15.4%	12.6µM*	1.9%	-1.2%	?
O=C(Nc1ccc(Cl)cn1)c1ccccc1[N+](=O)[O-]	1.1%	6.8%	14.6µM*	-4.4%	?
CCOC(=O)C1(CC2CCCCO2)CCN(Cc2nccn2-c2ccc(OC)cc2)CC1 (centres undefined)	?	7.08µM*	-0.5%	3.2%	-3.7%
SMILES	VP16 counter	RORg inh	SW480 rereplic	ELG1 DNA repair	MCF10A rereplic
Cc1nc(N)[nH]c(=O)c1CCCNc1ccc(CCCCC2(CCl)OCCO2)cc1	nt	nt	3.5%	nt	?
O=C(Nc1nc2c(s1)CCc1ccccc1-2)c1cccs1	-27.0%	10µM*	5.7%	?	?
Cc1cc(C)c2nc(Cl)c(C3NC(=O)c4ccccc4N3)cc2c1 (centres undefined)	3.6%	-4.2%	6.2%	-11.0%	?
S=C(NCC1CCCO1)Nc1cccc2ccccc12 (centres undefined)	?	7.08µM*	27.2%	-13.4%	3.0%
O=C(NCc1nc2ccccc2[nH]1)c1cccs1	?	26.3%	-16.6%	?	2.8%
COc1ccc([N+](=O)[O-])cc1/C=N/NC(=O)Cc1ccccc1	?	7.94µM*	-29.6%	-17.1%	2.9%
COc1cc2c(cc1OC)CN(C1CCC(C)CC1)CC2 (centres undefined)	nt	nt	?	-3.3%	-0.7%
